# Results taken from PubChem BioAssay (NCI).
# This is part of a sample that, as a whole, favours compounds with a hit. Of some 83,000 tested, about 20% had one in any assay.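 Step 1: grow cells in 96-well plates. Step 2: add test compound at a single concentration. Step 3: incubate 48 h. Step 4: record percent growth.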 Calls of active or inactive are those of the source. Rule for the calls: active = growth percent below 10; inactive = the rest.
# Test system: SK-MEL-5 melanoma
# Assay: NCI-60 one-dose screen, 48 h (100 = growth as untreated, 0 = no growth, -100 = all killed)
# Conditions: 10 µM unless noted
row,SMILES,growth
1,COc1ccc2c(c1)c(-c1noc(-c3cn(C)c4ncc(F)cc34)n1)cn2C,74.8% (inactive)
2,O=C(N/N=C\c1cc(Cl)ccc1O)N/N=C/c1cc(Cl)ccc1O,52.1% (inactive)
3,O=C(O)c1ccccc1C(F)(F)F,105% (inactive)
4,CS(=O)(=O)c1cccnn1,92.9% (inactive)
5,O=C(Nc1ccc(Oc2ccc(F)cc2)c(Cl)c1)c1cccnn1,30.7% (inactive)
6,CCC(Br)(CC)C(=O)c1ccc(OCC(=O)O)c(Cl)c1Cl,97.7% (inactive)
7,NC(=O)c1cccc(-c2ccc(S(=O)(=O)Nc3ccc4c(c3)N(C(=O)C3CC3)CCC4)cc2)c1,11.4% (inactive)
8,C#CCC(C(=O)OCC)C(=O)OCC,105% (inactive)
9,O=[N+]([O-])c1cc(CCl)ccc1OCCBr,98.6% (inactive)
10,O=C(O)c1cn(C2CC2)c2cc(N3CCN(Cc4cc(Cl)ccc4O)CC3)c(F)cc2c1=O,58.8% (inactive)
11,Cc1ccc(C2=C/C(=C/c3ccc(Br)cc3)C(=O)N2CCc2ccc(S(N)(=O)=O)cc2)cc1,94.7% (inactive)
12,COc1ccc(C(=O)/C=C/c2ccccn2)c(O)c1,95% (inactive)
13,Cc1cc(C)c(S(=O)(=O)/N=c2/n(-c3ccccc3)nc3n2CCN3C2=NCCN2)c(C)c1,60.4% (inactive)
14,Cc1ccc(S(=O)(=O)n2cc(C(=O)C(=O)N3CCCCC3)c3ccccc32)cc1,47.3% (inactive)
15,COc1cc(C)cc2oc3oc(=N)c(C(=O)c4ccccc4)cc3c(=O)c12,96.8% (inactive)
16,COc1ccc(OC)c([N+](=O)[O-])c1C(=O)CNC(C)=O,101% (inactive)
17,Cc1ccc(S(=O)(=O)N/N=C2\CC3CCC2(C)C3(C)C)cc1 (configuration not stated),101% (inactive)
18,O=C(N=c1n(-c2ccccc2)nc2n1CCN2C1=NCCN1C(=O)c1ccc(Cl)cc1)c1ccc(Cl)cc1,70.9% (inactive)
19,O=C(NCc1ccc(Cn2c(=O)sn(-c3ccccc3)c2=O)cc1)OCc1ccc2c(Br)cc(Br)c(O)c2n1,-97.4% (active)

row,SMILES,growth
1,Cc1nc(Cl)c2c(n1)N(C)c1ccc(Cl)cc1C(C)C2 (configuration not stated),82.5% (inactive)
2,C=C(C)[C@@H]1CC[C@]2(COCCC#N)CC[C@]3(C)[C@H](CC[C@@H]4[C@@](C)(CCCNCCC#N)[C@H](C(=C)C)CC[C@]43C)[C@@H]12,2.58% [100 µM] (active)
3,O=C(Nc1cccc(F)c1)c1cc(=O)[nH]c2cc(Br)ccc12,32% (inactive)
4,O=C(NCCCNC(=O)OCc1ccc2c(Br)cc(Br)c(O)c2n1)OCc1ccc2c(Br)cc(Br)c(O)c2n1,-77.7% (active)
5,COc1ccc(OC)c(NC=O)c1,110% (inactive)
6,CCN(CCNc1ccc(C)c2sc3cc(Cl)ccc3c(=O)c12)CC(C)O (configuration not stated),-98.1% (active)
7,CN(C)c1ccc(-c2ccc(-c3ccc(C(=N)N)cc3)s2)cc1,74.3% (inactive)
8,CC(=O)OC[C@]12CC[C@@H]([C@@H](C)C(N)=O)[C@@H]1[C@H]1CC[C@@H]3[C@@]4(C)CC[C@H](OC(C)=O)C(C)(C)[C@@H]4CC[C@@]3(C)[C@]1(C)CC2,-71.9% [100 µM] (active)
9,O=C(Nc1ccccc1)Nc1ccc(C(=O)/C=C/c2ccc(N3CCCC3)cc2)cc1,45% (inactive)
10,C#C[C@]1(O)CC[C@H]2[C@@H]3CC=C4c5nc(Nc6ccccn6)sc5CC[C@]4(C)[C@H]3CC[C@@]21C,-82.2% (active)
11,Cn1cc(-c2nnc(-c3cn(C)c4ncccc34)o2)c2ccccc21,0.903% (active)
12,O=C1C(Cl)=C(Nc2ccc3cn[nH]c3c2)C(=O)c2ccccc21,-99.5% (active)
13,COc1cc(/C=C/C(=O)/C=C/c2ccc(-n3ccnc3C)cc2)ccc1O,85.2% (inactive)
14,Nc1cc(Cl)cc2cccnc12,101% (inactive)
15,CN(C)CCOc1ccc(/C(=C(/CCCl)c2ccccc2)c2ccccc2)cc1,-98.3% (active)
16,Nc1cc(N)c(N=Nc2ccc(S(=O)(=O)O)cc2)cc1N=Nc1ccc(-c2ccc(N=Nc3ccc(O)c(C(=O)O)c3)cc2)cc1,101% (inactive)
17,Cn1cc(-c2noc(-c3cn(C)c4ncc(F)cc34)n2)c2ccccc21,82.8% (inactive)
18,Nc1ccc(NC(=O)c2ccccc2)c2c1C(=O)c1ccccc1C2=O,94.2% (inactive)
